Measured values: PubChem BioAssay AID652104 (National Center for Advancing Translational Sciences (NCATS), 2013)
In all, about 410,000 compounds went through this assay and about 7,200 (1.8%) were called active. Inconclusive results (about 7%) are left out. Calls follow the shape of the dose curve; as a rule, active = well fitted activation curve with a large enough effect; inconclusive = small, poorly fitted or top-dose-only effect, or another doubt; inactive = no such curve, though single readings can be large or run the other way. The entries come from a sample that favours actives as a whole.

Test: qHTS of TDP-43 Inhibitors; also: nearly all actives have a fitted effect of over 50% in size; as to growth rescue (activation): % of control where 0% means no effect
Conditions: TDP-43 expressing yeast growth rescue, BacTiter-Glo, 24 h; series mostly up to 46.1 µM; growth rescue (activation): at the top concentration
Summary of the method: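 Cell-based yeast growth screen: TDP-43 expression induced in galactose, inoculum OD600=0.02 after raffinose pregrowth to mid-log. Read-out BacTiter-Glo luminescence at 24 hr, 30 deg C; inhibition of toxicity seen as signal increase.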
Potency is read from the fitted curve at half-maximal effect.

Growth rescue (activation), inactive:
CC(C)CNc1ncnc2c1nnn2C 12.5%, Cc1ccc(-c2noc(-c3nnn(-c4cccc(C(F)(F)F)c4)c3N)n2)cc1 13.2%, CC(C)(C)c1ccc(OCC(=O)N2CCC(c3nc4ccccc4s3)CC2)cc1 20.2%, CCc1ccc(Nc2nn3c(=O)c4cc5c(cc4nc3s2)OCO5)cc1 6.61%, CCC1CCCCN1C(=O)Cn1c(=O)n(CCCCCC(=O)NCc2ccccc2)c(=O)c2sccc21 (configuration not stated) 3.01%, Oc1c(C(c2ccccc2Cl)N2CCOCC2)sc2nc(-c3ccco3)nn12 (configuration not stated) 3.8%, COc1ccc([C@H]2CC(=O)C=C(c3ccc(CO)cc3)C2)cc1 4.37%, CCCCN1C(=O)c2[nH]nc(-c3ccccc3O)c2C1c1cccc(OCc2ccccc2)c1 (configuration not stated) 0%, Cc1nn(C(C)C(=O)NCCc2ccccc2)c(=O)c2c1sc1ccccc12 (configuration not stated) 7.28%, Cc1cc(Br)cn2c(Cc3cccc(F)c3)c(-c3cccc(Br)c3)nc12 0%, CCC(C)[C@H]1COCCS(=O)(=O)N1Cc1ccc(C)cc1 (some centres not stated) 24.2%, COc1ccccc1CNC(=O)CCCn1c(=O)c2ccccc2n(CC(=O)Nc2ccc(C)cc2Cl)c1=O 9.64%, N#Cc1ccc(C(C(=O)NCc2ccccc2)n2c(=O)c(-c3ccco3)nc3ccccc32)cc1 (configuration not stated) 16.3%, CC(C)c1ccc(NC(=O)Cn2nnc(C(=O)NCCc3ccccc3)c2N)cc1 6.09%, Cc1ccc(-n2c(Cc3cccs3)nnc2SCC(=O)OC(C)C)cc1 16.6%, CC(C)(C)c1ccc(C(=O)NCC(c2ccc(Cl)cc2)N2CCOCC2)cc1 (configuration not stated) 0%, CCc1cccc(-n2nnc(-c3nsc(NC(=O)c4ccc(C)cc4)n3)c2C)c1 18.4%, CCOC(=O)c1cc(C)sc1NC(=O)C1CCC1 14.2%, Cc1ccccc1OCc1nc2c3cnn(-c4ccccc4F)c3ncn2n1 22%, CCOC(=O)c1cc(-c2ccc(OC)c(S(=O)(=O)Nc3ccc(OC)cc3OC)c2)on1 14.4%, Cc1ccc(S(=O)(=O)n2nc(-c3ccc(Cl)cc3)nc2NCc2ccccc2)cc1 -3.27%, Cc1cccc(NC(=O)Cn2c(=O)n(CCC(C)C)c(=O)c3cccnc32)c1 -4.57%, N/C(Cc1ccc([N+](=O)[O-])cc1)=N\OC(=O)COc1ccc2ccccc2c1 14.2%, COc1ccc(C2CC(=O)NC(=O)C2)cc1 -20.9%, CCOCCc1nn2c(=O)cc(COC(=O)CNC(=O)c3ccc(C(C)(C)C)cc3)nc2s1 7.41%, C=CCOc1ccc(/C=N/NC(=O)C(C)Sc2ccccn2)cc1OCC (configuration not stated) 15.6%, COc1ccccc1CNc1nc2ccc(Cl)cc2n2cnnc12 -9.41%, Cc1c(Cl)cccc1NC(=S)N(Cc1ccccc1)Cc1cccnc1 -6.19%, CC(C)(C)OC(=O)N1CCC(c2c(C(=O)N3CCN(c4cccc(Cl)c4)CC3)cnn2-c2cccc(Cl)c2)CC1 28.5%, CCC(=O)N1N=C(c2ccc(OC)cc2)CC1c1cn(-c2ccccc2)nc1-c1cccs1 (configuration not stated) -13%, COc1ccc(-c2ccc(CCC(=O)O)n2-c2ccc(O)cc2)cc1 -16.9% [at 9.22 µM], Cc1cc(C)cc(NC(=O)CCCc2nc(-c3ccccc3Cl)no2)c1 6.99%, Cc1cccc(N2CCN(C(=O)c3oc(=O)c4ccccc4c3-c3ccccc3)CC2)c1C 0%, O=C(Cn1nc(Cc2cccnc2)c2ccccc2c1=O)N1CCN(c2ccccc2F)CC1 -3.56%, CCOc1ccc(NC(=O)c2cnn(-c3ccccc3)c2-n2cccc2)cc1 -9.72% [at 9.22 µM], COc1cccc(C(=O)Nc2c3c(nn2-c2cccc(C)c2C)CS(=O)(=O)C3)c1OC -20.6%, Cc1coc(C)c1C(=O)CC1(O)C(=O)N(C)c2ccc(Cl)cc21 (configuration not stated) -11.5%, COc1ccc(CNC(=O)CSc2nc3ccccc3nc2Cc2ccccc2)cc1 8.1%, Cc1cc(C)cc(-n2ccnc2SCC(=O)Nc2nc3ccccc3s2)c1 5.14%, Cn1c(=O)c2c(ncn2CC(=O)Nc2cccc(C(F)(F)F)c2)n(C)c1=O 20.5%, O=C(CCc1nc(CN2CCN(S(=O)(=O)c3ccc(F)cc3)CC2)no1)N1CCCCC1 1.71%, Cc1ccc2nc3c(cc(C(=O)NC4CCCCC4)c(=N)n3C(C)C)c(=O)n2c1 19.8%, COc1cccc(N2CCN(S(=O)(=O)c3ccc4c(c3)CCCN4C(C)=O)CC2)c1 14.5%, O=C(Nc1ccc(S(=O)(=O)N2CCC(c3nc4ccccc4s3)CC2)cc1)c1ccccc1F 26.8%, CC(=O)NNC(=O)c1csc(Cc2c(Cl)sc3ccc(Cl)cc23)n1 2.99%, O=C(Nc1ccc2nc(SCC(=O)N3CCCc4ccccc43)sc2c1)c1ccc(Cl)cc1 -7.69%, O=C(CSc1ccc(-c2ccc(-n3cccn3)cc2)nn1)Nc1ccc([N+](=O)[O-])cc1 12.4%, CCCc1cc(=O)n2[nH]c(NCc3ccc(CC)cc3)nc2n1 7.91%, CCOc1ccc(NC(=O)Cn2c(C)ccc(C#N)c2=O)cc1 -1.23%

Potency, active:
O=c1cc(Cn2nnc(-c3ccc(Cl)cc3)n2)nc2sccn12 11.2 µM, O=S(=O)(c1ccc(Br)c2ccccc12)N1CCOCC1 14.1 µM, CC(C)c1cccc(-c2csc(C(O)c3ccccc3)n2)c1 (configuration not stated) 17.8 µM, CN(c1ccccc1)S(=O)(=O)c1cc(C(=O)Nc2nc3ccccc3[nH]2)ccc1Cl 15.8 µM, CCN(CC)C(=O)CSc1ncnc2c1cnn2-c1ccccc1 15.8 µM, CC(C)Sc1ncnc2c1cnn2-c1ccccc1 12.6 µM, CC(=O)Nc1cc(C(=O)NCc2ccc(F)cc2Cl)ccc1Sc1ccc(Cl)cc1 11.2 µM, CC(=O)Nc1cc(-c2ccccc2F)cn2c(-c3cccc(C(F)(F)F)c3)cnc12 31.6 µM, Cc1ccc(Cl)cc1NC(=O)CCC(=O)N1CC(C)Sc2ccccc21 (configuration not stated) 25.1 µM, N/C(=N\OC(=O)CCC1CCCCC1)c1ccccn1 8.91 µM, CC(=O)OCC1(O)CC23CCC4c5ccoc5CCC4(C)C2CCC1C3 (configuration not stated) 17.8 µM, CCCCCC(O)c1cccc(OCc2ccc3ccccc3n2)c1 (configuration not stated) 12.6 µM, CCCCCc1ccc(-c2ccc(OCC)cc2)nc1 12.6 µM
